Measured values as given in PubChem BioAssay AID2524 (Sanford-Burnham Center for Chemical Genomics, 2010).
Out of some 330,000 compounds screened, about 540 (0.16%) were called active. Shown is part of a subset that was picked to be rich in actives. A number with no mark means an inactive call.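 How the source made its calls: active means activation factor of the enzyme at least 2-fold when tested at 20 µM; inactive means the rest.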

Each compound was assayed against Intestinal-type alkaline phosphatase (Homo sapiens) (UniProt P09923) (assay: enzymatic activation of intestinal alkaline phosphatase – biochemical, luminescence, uHTS, primary screen (AID 2524)). Conditions: purified human IAP, CDP-Star luminescence, 30 min; at 10 µM; active compounds read high; 1 = vehicle-only enzyme, 0 = enzyme-free background.
Sequence of Intestinal-type alkaline phosphatase (Homo sapiens) (P09923 whole entry, looked up): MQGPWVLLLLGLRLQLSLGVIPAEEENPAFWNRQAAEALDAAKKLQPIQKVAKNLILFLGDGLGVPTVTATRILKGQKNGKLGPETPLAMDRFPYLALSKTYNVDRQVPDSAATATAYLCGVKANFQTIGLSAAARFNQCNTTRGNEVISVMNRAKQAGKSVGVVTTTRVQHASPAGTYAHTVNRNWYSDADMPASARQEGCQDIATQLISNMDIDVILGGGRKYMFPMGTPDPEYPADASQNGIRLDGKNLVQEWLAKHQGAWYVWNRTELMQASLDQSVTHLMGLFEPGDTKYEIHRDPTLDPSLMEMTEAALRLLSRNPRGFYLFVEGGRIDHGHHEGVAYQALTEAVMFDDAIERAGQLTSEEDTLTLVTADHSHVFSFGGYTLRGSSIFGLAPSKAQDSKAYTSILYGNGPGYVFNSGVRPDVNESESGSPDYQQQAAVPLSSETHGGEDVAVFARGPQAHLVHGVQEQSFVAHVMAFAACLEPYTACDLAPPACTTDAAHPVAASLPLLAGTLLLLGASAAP

Compound	activation factor
CCn1cc(CN2CCC(C(=O)Nc3cccc(-c4cccc(Cl)c4)c3)CC2)cn1	1.12
CC(C)n1cnc2c(NCc3ccccc3)cc(N[C@@H](CO)Cc3ccccc3)cc21	0.984
COC(=O)c1cccc(N(C(=O)CNC(=O)c2cccs2)C(C(=O)NCC2CCCO2)c2ccc(OC)c(OC)c2)c1 (centres undefined)	0.951
COc1cc(NS(=O)(=O)c2ccc(N/C=C(\C=O)c3nc4cc(Cl)ccc4o3)cc2)nc(OC)n1	1.26
CC(C)COC(=O)C1C2C=CC3(CN(C(C)c4ccc(Br)cc4)C(=O)C13)O2 (centres undefined)	0.726
Cc1ccc(OCC(=O)NNC(=S)NCc2ccccc2)cc1	1.08
CCN(CC)S(=O)(=O)c1ccc(Cl)c(C(=O)NCCN2CCOCC2)c1	1.07
CCn1nc(NC(=O)c2ccco2)c2cc3ccc(C)cc3nc21	1.16
COc1ccc(C(=O)NC2CC(C)(C)Cc3c2cnn3-c2ccccc2C)o1 (centres undefined)	1.38
CC1CC(C)(C)n2c(O)c(N=NC(N)=S)c3cccc1c32 (centres undefined)	0.927
Cc1nn(CC2CC2)c(=O)n1N(C)c1ncc(C(F)(F)F)cc1Cl	0.985
Cc1cccc(NS(=O)(=O)c2ccc(C)c(C(N)=O)c2)c1	1.05
COc1ccc(NS(=O)(=O)c2ccc(Oc3c(C#N)cccc3C#N)cc2)cc1	1.1
COCCN(C(=S)Nc1ccccc1OC)C1CCN(C(C)C)CC1	1.12
CN(C)c1nccc(NCc2ccccc2)c1C#N	1.01
S=c1[nH]cc(-c2ccc(Cl)cc2)n1-c1ccccc1	1.42
Cc1cccc(CN2CCC(CNC(=O)Nc3ccc(F)c(Cl)c3)CC2)c1	1.31
O=C(O)CSCc1ccc(C(=O)O)o1	0.943
CN(C)NC(=O)c1csnc1-c1c(Cl)cccc1Cl	1.14
O=C(CN1CCC(NC(=O)Nc2ccccc2)CC1)Nc1cccc([N+](=O)[O-])c1	0.94
[2H]C(CCOS(N)(=O)=O)c1ccccc1 (centres undefined)	0.959
COc1cc(CN2CCC(n3nccc3NC(=O)CCCc3ccccc3)CC2)ccc1O	1.47
COc1ccc(S(=O)(=O)N2CCN(CC(=O)NCC3(N4CCOCC4)CCCCC3)CC2)cc1	0.925

Compound	activation factor
CC(NC(=O)C(=O)Nc1nccs1)c1ccccc1 (centres undefined)	1.05
CC(Oc1ccc(F)cc1F)C(=O)/C=C/N(C)C (centres undefined)	1.1
O=C(c1ccc(Br)o1)N(c1ccccn1)C1CCCCC1	1.04
Cc1ccccc1C(=O)NCC(c1ccco1)N1CCc2ccccc21 (centres undefined)	0.802
Cn1c(N)c(C(=O)COC(=O)c2ccccc2NCc2ccco2)c(=O)n(C)c1=O	1.07
Cc1ccc(C)c(CN2CCC(CNC(=O)Nc3ccc(C)c(F)c3)CC2)c1	1.49
C/C(=N\OC(=O)c1ccccc1)c1c(C)nc2cc(C)ccn12	1.06
Cn1nnnc1SCC(=O)Nc1ccccc1C(=O)NC1CC1	0.94
CN(CCc1ccccn1)C(=O)CCC1CCCN(Cc2ccccc2OC(F)F)C1 (centres undefined)	1.17
NC(=O)COc1ccc(NC(=O)c2ccccc2-c2ccccc2)cc1	2.12 (active)
O=C(NNC(=S)NCc1ccccc1)c1ccc(OC(F)F)cc1	0.898
OC(COc1ccc(CN2CCSCC2)cc1)CN1CCCCC1 (centres undefined)	1.12
CCc1c(C)nc(SCC(=O)NC2CCCC2)[nH]c1=O	1.03
O=C(NNC(=S)Nc1ccccc1)c1cccc(S(=O)(=O)N2CCOCC2)c1	2.01 (active)
Cc1cc(C(=O)NC2CC(C)(C)Cc3c2cnn3-c2ccccc2)n[nH]1 (centres undefined)	2.15 (active)
CC(C)Oc1ccc(CCC(=O)NNC(=S)NCc2ccccc2)cc1	2.01 (active)
OC1CN=C2Sc3ccccc3N2C1 (centres undefined)	2.42 (active)
CCCc1cc(=O)[nH]c(SCC(=O)Nc2ccc(C(=O)Nc3ccccc3OC)cc2)n1	1.04
CC12COC3(C(=O)Nc4ccc(Cl)cn4)CC1CCC32C (centres undefined)	0.935
COc1cc(NC(=O)NCC2CCN(Cc3ccc(C)cc3)CC2)cc(OC)c1OC	2.12 (active)
COc1cc(NC(=O)COC(=O)CSc2ccc3ccccc3c2)c(C)cc1[N+](=O)[O-]	1.12
Cc1ccc(NC(=O)c2cc(-c3ccccc3O)n[nH]2)cc1C	2.39 (active)
COc1ccc(CC(=O)Nc2c3c(nn2-c2cccc(Cl)c2)CS(=O)C3)cc1 (centres undefined)	1.09

Compound	activation factor
CCN=c1sc(C(=O)Nc2ccccc2)c(C)n1CC	1.04
CC(C)CCn1c(=O)c2c(nc3n2CCCN3Cc2ccccc2)n(C)c1=O	0.846
O=C(COC(=O)/C=C/c1nc2ccccc2s1)Nc1ccccc1Oc1ccccc1	0.94
COc1ccc(NC(=O)CC2C(=O)OCC3CCCCN32)cc1Cl (centres undefined)	1.01
Cc1cccc(C(=O)N[C@H](C(=O)NCc2cccs2)C(C)C)c1	1.11
COc1cc(NC(=O)COC(=O)c2cnc(C)cn2)c(C)cc1[N+](=O)[O-]	2.53 (active)
COc1ccc(C2CC(c3ccccc3)=NN2C(=O)CSc2nccc(=O)[nH]2)cc1 (centres undefined)	0.925
Cc1ccc(C)c(NC(=O)c2cc(-c3cc(C)cc(C)c3O)n[nH]2)c1	1.49
CC(=O)Nc1cccc(OCC(=O)/C=C2\N(C)c3ccccc3C2(C)C)c1	0.862
COc1ccc(N2C(=O)NC(NS(=O)(=O)c3ccc(Cl)cc3)(C(F)(F)F)C2=O)cc1 (centres undefined)	0.861
C1CC1Cc1noc(CN2CCN(CC3CC3)CC2)n1	1.06
CSCCNC(=O)c1ccc2nc(Cc3ccccc3F)oc2c1	1.11
CN1CCN(CC(O)COCc2ccc3c(c2)OCO3)CC1 (centres undefined)	0.998
NS(=O)(=O)c1cccc(NC(=O)COC(=O)c2cc([N+](=O)[O-])ccc2N2CCCC2)c1	0.907
CCCCN1C(=O)CC(N2CCOCC2)C1=O (centres undefined)	1.04
O=C(Nc1ccc(N2CCOCC2)cc1)c1cccc(S(=O)(=O)N2CCOCC2)c1	1.08
Cn1c(N)c(C(=O)COC(=O)C23CC4CC(CC(C4)C2)C3)c(=O)n(C)c1=O	0.895
Oc1ccc(-c2cccc(-c3ccc(O)cc3)c2)cc1	1.01
Cc1ccc(C(=O)COC(=O)CCCC(=O)NC2CCCCC2)cc1[N+](=O)[O-]	0.908
Cc1cc(C)cc(NC(=O)NC2CCN(CC(=O)Nc3cccc(Cl)c3C)CC2)c1	3.04 (active)
COCCNS(=O)(=O)c1cc(Br)ccc1OC	0.874
Cc1c(NC(=O)CN(C)CC(=O)Nc2ccc(F)c(F)c2F)c(=O)n(-c2ccccc2)n1C	2.09 (active)
Cc1ccc(O)c(-c2cc(C(=O)NCc3ccccc3)[nH]n2)c1	2.06 (active)

Compound	activation factor
C=Cn1cc[n+](CC(=O)c2ccc(OC)c(OC)c2)c1	0.894
COc1ccc(CC(=O)N2N=C(C)CC2(O)C(F)(F)F)cc1 (centres undefined)	1.06
Cc1cnc(C(=O)OCC(=O)Nc2ccc(Cl)cc2Cl)cn1	1.07
O=C(NCc1ccccc1Cl)c1ccc2c(=O)n(CC3CCCO3)c(=S)[nH]c2c1 (centres undefined)	0.824
O=C(COC(=O)c1ccccc1F)Nc1cc(S(=O)(=O)N2CCOCC2)ccc1N1CCCC1	1.03
CC(=O)Oc1c(C(=O)c2nnc(C)o2)c(=O)n(Cc2ccccc2)c2ccccc12	1.07
CCCN=C1NC(=O)C(CC(=O)NCCc2ccc(OC)c(OC)c2)S1 (centres undefined)	1.04
CCOC(=O)C1CCN(C(=O)Nc2cccc(OC)c2)CC1	1.01
Cc1ccc(O)c(-c2cc(C(=O)Nc3c(C)n(C)n(-c4ccccc4)c3=O)[nH]n2)c1	1.84
Cc1ccc(CNCc2ccc3c(c2)OCO3)c(C)c1	1.06
CCOCCCn1c(SCC(=O)Nc2cc(OC)ccc2OC)nc2ccccc2c1=O	0.95
CCOC(=O)CNC(=O)/C=C/c1c(Cl)cccc1Cl	0.968
Cc1ccc(OCC(=O)NCCCNC(=O)c2cccnc2)cc1C	1.06
CN(C)c1cccc(C(=O)N2CCC(n3nccc3NC(=O)C3CCOC3)CC2)c1 (centres undefined)	1.28
COc1ccc(CN2CCC(n3nccc3NC(=O)CCCc3ccccc3)CC2)cc1C	3.92 (active)
Cc1ccc(CN2CCC(n3nccc3NC(=O)CCCc3ccccc3)CC2)o1	1.13
COc1cccc(-c2cccc(NC(=O)C3CCN(C4CCC4)CC3)c2)c1	1.23
Cc1cccc(NS(=O)(=O)c2cccc(C(=O)NNC(=O)c3ccccc3O)c2)c1	2.18 (active)
CCCc1ccc(C(=O)COC(=O)CN2C(=O)NC3(CCCCC3C)C2=O)cc1 (centres undefined)	1.11
Cc1cc(C)cc(N(CC(=O)Nc2c(C)n(C)n(-c3ccccc3)c2=O)S(C)(=O)=O)c1	0.988
